Compounds with a hit are over-represented: about 4% of the library has one in this group of screens.
HIF-2a block: blocks HIF-2a reporter activity. 786-0 RCC cells HIF-2a reporter, luciferase luminescence, overnight. inhibition, % at 18.8 µM. AID 624352. 360,000 compounds, 0.72% hits;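 active = inhibition of the luminescence signal of 40% or more relative to plate controls, in a single-dose primary screen at 18.75 µM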
TROY NFkB inh: inhibitors of TROY-dependent NF-kB signaling | Q293 LMP1-TROYcd NF-kB luciferase reporter, 4 h | inhibition, % at 10 µM | 360,000 compounds, 0.98% hits | AID 1347056;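 active = compounds whose plate-normalised and pattern-corrected inhibition of the luciferase reporter signal at the single screening dose is 50% or more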
CF NFkB block: inhibitors of cystic fibrosis induced NF-kB; KKLEB NF-kB-GFP reporter, PAF-induced, GFP fluorescence overnight; inhibition, % at 5 µM; 360,000 compounds, 0.86% hits; AID 588850;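 active = at least 50% inhibition at 5 µM, scaled per plate between neutral and stimulator controls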;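 also: PAF is a Pseudomonas aeruginosa culture filtrate used as stimulus; plate controls were PAF-stimulated DMSO wells for no effect and unstimulated DMSO wells for full effect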
TWEAK Fn14 block: TWEAK-Fn14 signaling inhibition; TWEAK-stimulated Fn14 reporter cells, luciferase luminescence, 8 h; inhibition, % at 10 µM; 360,000 compounds, 2% hits; in the data active = inhibition above about 50%
KKLEB cytotox: reduces viability of KKLEB cystic fibrosis airway cells; KKLEB CF airway cells viability, ATPlite luminescence, overnight; stronger effect = lower value; cells stimulated with P. aeruginosa culture filtrate; activity change (cytotoxicity), % at 5 µM; 360,000 compounds, 0.36% hits;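 active = corrected activity change at or below -50% at 5 µM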
Peg3 promoter: inhibitors of Peg3 promoter; HeLa PEG-Prom luciferase reporter, luminescence, overnight; inhibition, % at 20 µM; 360,000 compounds, 1.7% hits; AID 588405;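 active = inhibition of at least 50% at 20 µM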
The depositor's hits bear a star; / = no result given.

SMILES	HIF-2a block	TROY NFkB inh	CF NFkB block	TWEAK Fn14 block	KKLEB cytotox	Peg3 promoter
CC(=O)Oc1ccc(/C=C2/CCc3ccccc3C2=O)cc1	-281	61*	5	88*	-11	-171
CCS(=O)(=O)CCSc1nc2ccccc2s1	-9	-2	-7	-8	-4	3
c1ccc(-c2ccc3ncccc3n2)cc1	-232	53*	4	-9	-8	-262
CCCCCCCn1c2c(c(=N)c3ccccc31)CCC2	-18	46	39	56*	-29	34
c1ccc([C@H]2CNCCN2CCc2cccc3ccccc23)cc1	1	13	32	13	-14	86*
COC(=O)CSc1nc(N2CCCCC2)c2c(c1C#N)CCCC2	21	-17	13	91*	-6	21
O=S(=O)(NC1CCN(S(=O)(=O)c2c(F)cccc2F)CC1)c1ccc2c(c1)OCCO2	-1	20	-5	-10	10	9
CC(C)(C)S(=O)N1Cc2cc(C(=O)Nc3ccc(-c4ccccc4)cc3)nc(-c3cccc(-c4cc5ccccc5o4)c3)c2[C@@H]1CCO (stereo not given in full)	2	-5	17	-16	-14	93*
Cc1ccc(N=C2NC(=O)CS2)c(C)c1	13	/	-10	101*	-5	9
Nc1ccc(O)cc1C(=O)OCC(=O)c1ccc(C2CCCCC2)cc1	6	25	-3	102*	13	-60
O=C(NC1CCCCC1)c1noc2c1CCCCC2	-136	42	-3	55*	1	-161
COc1cnn(-c2cccc(C)c2)c(=O)c1Cl	-25	3	-5	19	10	-3
CCN=c1scc(C)n1/N=C/c1ccc(O)c(O)c1O	15	-10	3	18	4	0
Cc1cccc(C(=O)NCC(=O)OCC(=O)c2cc(C)n(CC3CCCO3)c2C)c1 (stereo not given)	-32	80*	12	59*	-11	12
O=c1c(C=NCc2cccnc2)c(C(F)(F)F)[nH]n1-c1nc2ccccc2s1	-20	48	3	77*	-1	-70
COC(=O)N1C(=O)[C@](c2ccccc2)(C(C)C)N1C(=O)OC	32	-5	36	26	-2	24
CCOc1ccc(CCNC(=O)C2CSC3(C)CCC(=O)N23)cc1OCC (stereo not given)	9	-20	-12	5	-11	3
COc1ccc(-c2cc3cc(F)ccc3cn2)cc1	-183	-55	-2	24	4	-217
CN(C)CCNC(=O)c1cccc(NS(=O)(=O)c2ccc(Cl)c(Cl)c2)c1	11	6	-3	-9	6	7
N#C/C(=C\c1ccc([N+](=O)[O-])o1)C(=O)Nc1ccc(F)cc1	-33	-23	4	-11	4	53*
COc1cccc(C(=O)c2c(-c3ccccc3)ncc3cc(OC)c(OC)cc23)c1	-1	0	20	-27	0	9
CCOc1ccccc1CNc1ncnc2ccc(-c3c(C)noc3C)cc12	-14	62*	-108	82*	-25	-20
CCC(C)Sc1ccc(-c2nc3ccc(C)cn3c2NCc2ccccc2)cc1OC (stereo not given)	-200	-40	30	-5	-26	88*
CCN(CC)CCNCC(=O)N1c2ccccc2CCc2ccc(NC(=O)OC)cc21	9	-4	-14	105*	1	0
Cc1cc(C)cc(Oc2ccc(-c3nnc(-c4ccccc4)o3)cc2[N+](=O)[O-])c1	0	87*	-9	101*	-2	12
SMILES	HIF-2a block	TROY NFkB inh	CF NFkB block	TWEAK Fn14 block	KKLEB cytotox	Peg3 promoter
COc1cc(C(CCN2CCCC2)c2c(OC)cc(OC)c3ccc(=O)oc23)cc(OC)c1OC (stereo not given)	6	-1	-7	-1	-2	-2
Cc1cccc(NC(=O)N2CCCc3ccccc32)c1C	-13	75*	-17	51*	9	2
Nc1cccc2c1C(=O)N(C(=O)c1ccco1)C2=O	6	-23	9	-13	3	11
CCOC(=O)[C@H]1[C@H]2COc3ccc(Br)cc3[C@H]2N2C(=O)CN(Cc3ccc(Cl)cc3)C(=O)[C@@]12C	21	12	5	15	-10	23
CCOC(=O)C1=C(c2ccccc2)NC(N)=NC1c1ccc(OCc2ccc(C(=O)OC)cc2)cc1 (stereo not given)	-3	6	24	1	-34	104*
O=C(CCCCCNc1nc(=S)[nH]c2ccccc12)NCCc1c[nH]c2ccccc12	19	38	13	41	4	51*
